Source: PubChem BioAssay (EPA / NIEHS)
Calls of active or inactive are those of the source. Rule for the calls: active = hit-call score of the fitted dose curve at least 0.9, where 1 is the maximum; inactive = score below 0.9.

read-out: Human Leukocyte Antigen - DR isotype (HLADR), HLA-DRA (gene 3122); assay: BSK_3C_HLADR: BioMAP Diversity Plus: 3C Assay for Human Leukocyte Antigen - DR isotype (HLADR) Biomarker Activity (AID 2283019); conditions: primary human endothelial cells (HUVEC); actives raise or lower the signal
Protocol: BSK_3C is a cell-based, multiplexed-readout assay that uses umbilical vein endothelium, a human vascular primary cell, with measurements taken at 24 hours after chemical dosing in a 96-well plate.BSK_3C_HLADR is an assay component measured in the BSK_3C assay. It measures HLA-DR antibody related to regulation of gene expression using ELISA technology.Data from the assay component BSK_3C_HLADR was analyzed into 1 assay endpoint. This assay endpoint, BSK_3C_HLADR, was analyzed with bidirectional fitting relative to DMSO as the negative control and baseline of activity. Using a type of binding reporter, gain or loss-of-signal activity can be used to understand changes in the signaling as they relate to the gene HLA-DRA. Furthermore, this assay endpoint can be referred to as a primary readout, because this assay has produced multiple assay endpoints where this one serves a signaling function. To generalize the intended target to other relatable targets, this assay endpoint is annotated to the cell adhesion molecules intended target family, where the subfamily is MHC Class II.
The levels of cell surface (or secreted, indicated by the prefix "s") biomarker endpoints were measured by ELISA. Overt cytotoxicity to cells in confluent adherent cultures (all systems other than the BT system) was assessed by measuring total protein levels using sulforhodamine B (SRB) staining in parallel cultures at the time of biomarker measurements, indicated as SRB endpoints. For proliferation assays for adherent cell types, individual cell types are cultured at sub-confluence and relative cell numbers quantified by SRB staining at time points optimized for each system (48 h: 3C and CASM3C systems; 72 h: BT and HDF3CGF systems; 96 h: SAg system). SRB was performed by staining cells with 0.1% SRB after fixation with 10% TCA and reading wells at 560 nm.Viability and proliferation of PBMC (T cells) was quantified by Alamar Blue reduction for the SAg and BT systems. For PBMC viability (referred to as PBMC Cytotoxicity within the assay endpoint names), cells were plated (75,000/well in a 96-well plate) and then chemical samples added for 1 h before addition of activators, SEB and TSST-1 (20 ng/mL final concentration each). Cells were incubated for 90 h. Then, Alamar Blue (20 uL/well) (Invitrogen, Cat DAL1100) was added for 6 h, and the plates were read with a fluorescence microplate reader at 546/580 nm (excitation/emission). For PBMC proliferation, cells were plated and activated as above but incubated for only 16 h prior to addition of Alamar Blue. Plates were read after 6 h.

SMILES | AC50 | outcome
CN1CCN(c2ccccc2/C=C2\SCCN(c3ccc(Cl)c(Cl)c3)C2=O)CC1 | 11.3 µM (active) | 
C[C@@H]1C[C@H]2[C@@H]3CCC4=CC(=O)C=C[C@]4(C)[C@@]3(F)[C@@H](O)C[C@]2(C)[C@@]1(O)C(=O)COP(=O)(O)O |  | inactive
c1ccc2cc3c(ccc4ccccc43)cc2c1 |  | inactive
CCN(CC)CCNc1ccc(CNC=O)c2sc3ccc(OC)cc3c(=O)c12 | 13.4 µM (active) | 
CC#C[C@]1(O)CC[C@H]2[C@@H]3CCC4=CC(=O)CCC4=C3[C@@H](c3ccc(N(C)C)cc3)C[C@@]21C | 37.7 µM (active) | 
CC[C@H](c1ccc(O)cc1)[C@@H](CC)c1ccc(O)cc1 | 20.9 µM (active) | 
Nc1cccc2c(N)cccc12 |  | inactive
O=C(OCCOCCOC(=O)c1ccccc1)c1ccccc1 |  | inactive
Oc1cc2ccccc2c2ccccc12 | 6.95 µM (active) | 
CCc1nn(C2CCCCC2)c2cc(C3(C#N)CCC(C(=O)O)CC3)ccc12 (stereo not given) | 20 µM (active) | 
CCCCCCC(=O)O |  | inactive
CCc1ccc(CCOc2ccc(CC3SC(=O)NC3=O)cc2)nc1 (stereo not given) |  | inactive
c1ccc2c(c1)ccc1ccccc12 |  | inactive
CC(C)(C)c1cccc(C(C)(C)C)c1O |  | inactive
COC(=O)CCCCC(=O)OC |  | inactive
COCC(C)O (stereo not given) |  | inactive
NC(=O)N(O)[C@@H]1C=C[C@H](Oc2cccc(Oc3ccc(F)cc3)c2)C1 |  | inactive
CN(C)C=O |  | inactive
O=[N+]([O-])c1ccc(O)cc1 |  | inactive
CCCCCCCC(=O)O |  | inactive

SMILES | AC50 | outcome
CCCCCCCCCCCCc1ccccc1S(=O)(=O)O |  | inactive
O=c1c(-c2ccc(O)cc2)coc2cc(O)ccc12 | 27.1 µM (active) | 
CCCCCCCCOC(=O)CCCCCCCCC(=O)OCCCCCCCC |  | inactive
ClC1=C(Cl)C(Cl)(Cl)C(Cl)=C1Cl | 4.6 µM (active) | 
CCCCOCCO |  | inactive
NC(=O)N1C(=O)C(C(=O)c2cc(Cl)cs2)c2cc(F)c(Cl)cc21 (stereo not given) | 13.4 µM (active) | 
OC1CCCCC1 |  | inactive
CN1CCC[C@H]1c1cccnc1 |  | inactive
O=C(O)Cc1cc(I)c(Oc2cc(I)c(O)c(I)c2)c(I)c1 | 26.2 µM (active) | 
CC[C@H](C)[C@@H](C(=O)O)n1sc2ccccc2c1=O |  | inactive
CCOC(=O)CC(O)(CC(=O)OCC)C(=O)OCC |  | inactive
CCCOc1sc(C(=O)N2CCC(c3cc(CN)ccc3F)CC2)c(C)c1Br | 7.77 µM (active) | 
O=C(O)c1ccccc1C(c1ccc(O)cc1)c1ccc(O)cc1 |  | inactive
CC(C)(C)CC(C)(C)c1ccc(O)c(-n2nc3ccccc3n2)c1 |  | inactive
OC1CCC(C2CCCCC2)CC1 (stereo not given) |  | inactive
C=C(C)C(=O)OCCC(F)(F)C(F)(F)C(F)(F)C(F)(F)C(F)(F)C(F)(F)F |  | inactive
COCC(C)OCC(C)O (stereo not given) |  | inactive
CC(C)CCCCCCOC(=O)CCCCC(=O)OCCCCCCC(C)C |  | inactive
CC(O)CO (stereo not given) |  | inactive
CCCCC(CC)COC(=O)CCCCC(=O)OCC(CC)CCCC (stereo not given) |  | inactive
